Test results taken from PubChem BioAssay (NCI).
Compounds without any hit were thinned out: in the full panel of roughly 83,000, 20% have a hit.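 Method: cells in 96-well plates; compound added at one concentration; 48 h incubation; percent growth measured; values under 10 scored active.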 A number with no mark means an inactive call. Calls of active or inactive are those of the source.

How the values were obtained:
Experiment in all cases: NCI-60 one-dose screen, 48 h (100 = growth as untreated, 0 = no growth, -100 = all killed)
Conditions in all cases: 10 µM unless noted
[1] = tested on: DU-145 prostate
[2] = tested on: K-562 leukemia
[3] = tested on: MALME-3M melanoma
[4] = tested on: MDA-MB-231 breast
[5] = tested on: RXF 393 renal
[6] = tested on: SF-268 CNS
[7] = tested on: SF-295 CNS
[8] = tested on: SF-539 CNS
[9] = tested on: UACC-257 melanoma
[10] = tested on: M14 melanoma
[11] = tested on: HCT-15 colon
[12] = tested on: HT29 colon
[13] = tested on: SNB-75 CNS
[14] = tested on: SNB-19 CNS
[15] = tested on: U251 CNS
[16] = tested on: PC-3 prostate
[17] = tested on: SK-MEL-5 melanoma
[18] = tested on: UACC-62 melanoma
[19] = tested on: LOX IMVI melanoma
[20] = tested on: SK-MEL-28 melanoma

Structure (SMILES) | growth [1] | growth [2] | growth [3] | growth [4] | growth [5] | growth [6] | growth [7] | growth [8] | growth [9] | growth [10] | growth [11] | growth [12] | growth [13] | growth [14] | growth [15] | growth [16] | growth [17] | growth [18] | growth [19] | growth [20]
Cc1ccc(C2=C/C(=C/c3ccc(Br)cc3)C(=O)N2CCc2ccc(S(N)(=O)=O)cc2)cc1 | 104% | 88.6% | 93.4% | 90.4% | 90% | 87.6% | 101% | 97.4% | 101% | 97.5% | 99.8% | 106% | 60.9% | 89.7% | 95.5% | 88% | 94.7% | 78.7% | 99.6% | 104%
O=C1Nc2ccccc2/C1=C/C(=O)c1ccc(N2CCOCC2)cc1 | 74% | 75% | 75.9% | 88.4% | 92.2% | 86.5% | 99.1% | 90.8% | 95.7% | 99.7% | 93% | 83.4% | 90.5% | 93.9% | 81.9% | 84.6% | 101% | 83.2% | 88.9% | 107%
Nc1nc(Nc2ccccc2)c2ncn(Cc3ccc4c(c3)OCO4)c2n1 | 80.9% | 15.7% | 53% | 44% | 52.8% | 62.8% | 43.6% | 46% | 72.9% | 16.3% | 23.1% | 20.6% | 29.4% | 54.4% | 49.5% | 58.4% | 21.4% | 41.3% | 48% | 63.5%
COc1cc2c(c(OC)c1OC)-c1ccc(NNC(N)=S)c(=O)cc1[C@@H](NC(C)=O)CC2 | -14.5% (active) | 10.1% | 88.4% | 20% | -8.91% (active) | 21.3% | 10.6% | -18.4% (active) | 57.2% | -2.7% (active) | 38.8% | -17.8% (active) | 59.5% | 42.3% | 13.6% | 13.8% | -41.2% (active) | 32.2% | 26.2% | 62.8%
CCCC(NC(=O)OCc1ccccc1)C(=O)O (stereo not given) | 107% | 107% | 88.8% | 75.9% | 90.5% | 104% | 92.3% | 95.9% | 36.1% | 93.1% | 103% | 104% | 84% | 99.4% | 104% | 93.8% | 90.1% | 89.6% | 99.5% | 92.8%
Cc1ccc(S(=O)(=O)NCCCNc2nccc(-c3c(-c4cccc(F)c4)nc4occn34)n2)cc1 | 73.8% | 36.7% | 64.6% | 64% | 77.7% | 61.6% | 100% | 95.1% | 91.5% | 57% | 73.4% | 27.8% | 73.5% | 90.7% | 70.6% | 44.3% | 67.2% | 58.6% | 57.9% | 95.9%
O=C(O)CSCc1nnc2n(Cc3ccccc3)c(=O)c3c4c(sc3n12)CCCC4 | 114% | 78.6% | 112% | 83.5% | 88.5% | 112% | 57.9% | 101% | 104% | 158% | 101% | 111% | 87.4% | 97.3% | 102% | 101% | 103% | 75.4% | 88.1% | 131%
